Assay outcomes (PubChem)
HCMV inh = inhibitors of human cytomegalovirus | HFF cells, HCMV-luciferase reporter, 72 h; stronger effect = lower value | activity change, negative = inhibition, % at 57.5 µM | actives 4.5% (n = 410,000) | AID 1259415; in the data active means activity change below about -60%; inconclusive means no clear call, values can overlap the other calls; inactive means above about -39%
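Two-dose cell screen: HFF monolayers treated with compounds and infected with luciferase-expressing HCMV at 1 PFU/cell, 72 h at 37C, then lysed for luciferase measurement.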
Pf growth 96h = P. falciparum growth inhibition at 96 hours; P. falciparum luciferase reporter growth, 96 h; actives 6.9% (n = 320,000); Potency, µM (doses to about 28.7 µM), for inactives: at the top dose activity change, negative = inhibition, usual class: inhibitors; AID 504834; further: potency means the concentration at half of the fitted maximal effect
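Erythrocytes infected with luciferase-expressing P. falciparum were dispensed at 2% hematocrit and 0.05% parasitemia (final), then incubated with compounds 96 hours at 37 C in 5% CO2. Luminescence after detection reagent addition reported growth.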
Pf growth 48h = inhibits P. falciparum growth in the first generation, 48 h. P. falciparum luciferase growth in erythrocytes, 48 h. Potency, µM (titrated, usually from 28.7 µM), inactives show at the highest dose activity change, negative = inhibition, actives largely listed as inhibitors. actives 5.9% (n = 310,000). AID 504832; further: potency means the concentration at half of the fitted maximal effect
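Growth was read as firefly luciferase luminescence after a 48 h, 37 C, 5% CO2 exposure of compounds to reporter-bearing P. falciparum cultures (0.1% parasitemia, 2% hematocrit final) in Albumax-supplemented RPMI 1640.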
HCV inh = inhibitors of hepatitis C virus infection. AID 651820. Potency, µM (doses to about 41.8 µM), inactives show at the highest dose activity change, negative = inhibition, usual class: inhibitors. actives 3.4% (n = 340,000). Huh7.5.1 HCVcc-Cre infection, luciferase reporter, 44 h; further: potency means the concentration at half of the fitted maximal effect
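Cells seeded at 1,000/well and cultured 4 h, then compounds added followed by HCVcc-Cre virus (~0.5 moi). After 44 h further culture, luciferase substrate was added, plates held 15 min at room temperature, and luminescence read for 15 sec.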
Numbers without * were called inactive; ? = inconclusive; . = no result shown; + = active, no number. Only some compounds are listed: those with a hit (about 13% of all), similar ones and a draw of the others. Unless noted, the call rests on the fitted dose curve; in most records, active means well fitted inhibition curve with a large enough effect; inconclusive means small, poorly fitted or top-dose-only effect, or another doubt; inactive means no such curve, though single readings can be large or run the other way. On the % scale 0 is the no-effect control and ±100 the full control effect.

SMILES	HCMV inh	Pf growth 96h	Pf growth 48h	HCV inh
CCOC(=O)c1c(NC(=O)CSc2nnnn2-c2ccccc2OCC)sc2c1CC(C)(C)NC2(C)C	-29.7	8.28µM*	10.4µM*	?
CCOC(=O)c1c(NC(=O)CSc2nnnn2-c2ccccc2)sc2c1CC(C)(C)NC2(C)C	.	2.62µM*	6.57µM*	-18.0%
CC(=O)N1CCN(C(=O)CCc2cc(C(C)(C)C)c(O)c(C(C)(C)C)c2)CC1	2.7	13.1µM*	?	?
NC(=O)c1cc(S(=O)(=O)N2CCN(c3cccc(Cl)c3)CC2)cs1	-3.6	1.17µM*	-9.9%	6.5%
Cc1ccc(O)c(C(=O)c2cc(C(=O)NCc3ccccc3)c(=O)n(Cc3ccccc3)c2)c1	10.3	?	3.7µM*	?
Cc1oc2ncn(C)c(=O)c2c1C(=O)NCc1ccc(Cl)cc1	-5.6	.	.	.
N=C1C=CC(=C(c2ccc(N)cc2)c2ccc(N)cc2)C=C1	-99.7*	.	.	6.31µM*
Cc1ccc(S(=O)(=O)N(Cc2ccc(Cl)cc2)c2ccccc2C(=O)NCc2ccco2)cc1	?	-20.2%	6.57µM*	?
O=C(NCc1ccc(Cl)cc1)c1ccc(-n2cccn2)nc1	-31.2	28.6%	162.0%	10.2%
O=C(OCC(=O)c1c[nH]c2ccccc12)c1cncc(Br)c1	12.9	.	.	6.3%
COc1ccccc1C(=O)N1CCN(C(=O)[C@H]2O[C@@H](n3cnc4c(N)ncnc43)[C@H](O)[C@@H]2O)CC1	13.4	.	.	.
O=C(O)c1ccc(N/N=C/c2ccc3nccnc3c2)cc1	-78.4*	-41.7%	-103.2%	21.4%
COc1cccc2c1C(=O)c1c(O)c3c(c(O)c1C2=O)C[C@](O)(C(C)=O)C[C@H]3O[C@@H]1C[C@@H](N)[C@@H](O)[C@@H](C)O1	-100.0*	1.17µM*	0.928µM*	8.91µM*
Cc1cc(SCC(=O)NN)c2cc(Br)ccc2n1	-66.5*	?	14.7µM*	2.9%
COc1cccc(NC(=O)C(C)n2c(=O)cc(C(F)(F)F)c3c(C)nn(C)c32)c1 (stereo unspecified)	-12.1	.	.	.
O=C1CSc2ccc(S(=O)(=O)N3CCN(c4ccccc4)CC3)cc2N1	-22.3	13.6%	-25.6%	0.3%
COc1ccc(C(=O)N2CCn3c(nnc3C(=O)N3CCCCC3)C2)cc1	7.8	.	.	.
CCc1ccc(N2Cc3ccccc3C2)cc1	43.4	?	-87.9%	-9.2%
COc1ccc2nc(C)cc(SCC(=O)N/N=C/c3c(OC)ccc4ccccc34)c2c1	-2.8	0.0%	4.9%	0.8%
CC(C)(C)c1cc(CCC(=O)NNC(=O)c2ccncc2)cc(C(C)(C)C)c1O	-2.5	24.3%	-3.8%	?
C=CC[C@@H](CC(=O)N(CCO)Cc1ccccc1)C(=O)N[C@@H](C)COC(=O)[C@@H](CC=C)Cc1ccc(F)cc1	-12.3	.	.	?
COc1ccc(CN2C(=O)c3cccnc3C2=O)cc1S(=O)(=O)N1CCCC(C)C1 (stereo unspecified)	-14.4	14.7µM*	-15.8%	10.3%
CCOC(=O)c1ccc(NC(=O)CN2C(=O)c3cccnc3Sc3ccccc32)cc1	16.8	.	.	.
COc1ccc(NC(=O)c2sc3nc(N4CCCC4)c4c(c3c2N)CC(C)(C)OC4)cc1	?	11.7µM*	13.1µM*	10.5%
CSc1ccc(-c2sc(Nc3ccccc3)n[n+]2-c2ccccc2)cc1	.	1.85µM*	?	-30.0%
SMILES	HCMV inh	Pf growth 96h	Pf growth 48h	HCV inh
CC(C)=C1CCC(C)CC1=NNC(N)=S (stereo unspecified)	-14.7	.	.	?
CCC(=O)N1CCc2cc(Br)cc(S(=O)(=O)N3CCC(C(=O)Nc4ccccc4CC)CC3)c21	11.6	.	.	.
COC(C(=O)C(O)C(C)O)C1Cc2cc3cc(OC4CC(OC5CC(O)C(OC)C(C)O5)C(OC(C)=O)C(C)O4)c(C)c(O)c3c(O)c2C(=O)C1OC1CC(OC2CC(OC3CC(C)(O)C(OC(C)=O)C(C)O3)C(O)C(C)O2)C(O)C(C)O1 (stereo unspecified)	.	?	0.12µM*	.
N#CCC(=O)N/N=C/c1c2ccccc2cc2ccccc12	-2.4	7.0%	0.0%	?
CCOC(=O)c1c(NC(=O)CCS(=O)(=O)c2ccccc2)sc2c1CC(C)(C)NC2(C)C	13.3	?	-19.8%	1.4%
CCOC(=O)c1ccccc1NS(=O)(=O)c1c(-c2ccc(C)cc2)csc1C(=O)OC	-65.2*	.	.	.
COc1cccc(NC(=S)NCc2ccncc2)c1	-33.0	8.28µM*	5.5%	15.6%
COc1cccc(CNS(=O)(=O)c2cc(Br)ccc2Br)c1OC	-12.2	.	.	.
Cc1ccc(C)c(N2CCN(S(=O)(=O)c3ccc4c(c3)NC(=O)CS4)CC2)c1	?	7.38µM*	-26.9%	?
CCO/C=C1\SC(=S)N(c2ccc(Cl)cc2)C1=O	28.7	6.1%	32.6%	16.1%
Cc1ccccc1N1CCN(S(=O)(=O)c2nnc(NC(=O)c3ccc(C(C)C)cc3)s2)CC1	-15.7	.	.	.
COc1cccc2cc(-c3nc4sc(C(=O)Nc5ccc(F)cc5F)c(C)c4c(=O)[nH]3)c(=O)oc12	+	.	.	.
